According to PubChem BioAssay (Tox21):
Where “and” joins values, the source holds several entries; their conditions need not be identical. Equal entries are not always repeated. Records with an inconclusive call do not appear. A call without a number means that no potency is given here. A structure can be active in one record and inactive in another. Calls of active or inactive are those of the source. Calls follow the shape of the dose curve; as a rule, active = well fitted cell-killing curve with a large enough effect in the repeat runs; inconclusive = weak or mixed curves, or effect the other way; inactive = no such curve, though single readings can be large or run the other way.

Experiment: qHTS assay to identify small molecule agonists of the estrogen receptor alpha (ER-alpha) signaling pathway in the presence of an antagonist - cell viability counter screen (AID 1259386);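 also: cells exposed to compounds for 22 h at 37 °C before the viability read; nearly all actives have a fitted effect of over 30% in size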
Settings: VM7Luc4E2 viability, CellTiter-Fluor fluorescence, 22 h; series mostly up to 92.4 µM
Excerpt: National Center for Advancing Translational Sciences [NCATS]
NIH Chemical Genomics Center [NCGC]
U.S. Environmental Protection Agency [EPA]
National Institutes of Environmental Health Sciences [NIEHS]
National Toxicology Program [NTP]
U.S. Food and Drug Administration [FDA]
Estrogen receptor (ER), a member of nuclear hormone receptor plays an important role in development, metabolic homeostasis and reproduction. Two subtypes of ER, ER-alpha and ER-beta, have similar expression patterns with some uniqueness in both types. Endocrine disrupting chemicals (EDCs) and their interactions with steroid hormone receptors like ER causes disruption of normal endocrine function. Therefore, it is important to understand the effect of environmental chemicals in ER signaling pathway. For identifying ER agonists, VM7Luc4E2 cell line has been used in the current assay.
VM7Luc4E2 cell line (provided by Denison MS, University of California) endogenously expresses full-length ER-alpha and is stably transfected with a plasmid containing four estrogen responsive elements (ERE) upstream of a luciferase reporter gene. This current screening for measuring luciferase reporter gene activity using VM7Luc4E2 cells against Tox21 10K library collection is a confirmation study on agonist mode screening in presence of ER-antagonist (ICI-182,780) at 10.0nM final concentration. The cytotoxicity of the compounds was tested in parallel by measuring the cell viability using CellTiter-Fluor assay system (Promega, Madison, WI) in the same wells.
Tox21 Assay Protocol Summary:
VM7Luc4E2 cells were cultured in phenol red free assay medium containing 10% charcoal stripped FBS for 5 days prior to the assay. The cells were dispensed at 4,000 cells in 4uL of assay medium per well into white wall/solid-bottom 1536-well plates (Corning Life Sciences, Corning, NY) using a Multidrop Combi (Thermo Fisher Scientific Inc., Waltham, MA) dispenser. After the assay plates were incubated at 37C and 5% CO2 for 24hr, 1uL of 10.0nM (final concentration) ICI-182,780 or assay buffer was added using two separate tips of Flying Reagent Dispenser (FRD, Aurora Discovery, San Diego, CA). Then 23nL of compounds dissolved in DMSO at 15 concentrations and positive controls or DMSO only was transferred to the assay plates by a Pintool station (Wako, San Diego, CA). The assay plates were incubated at 37C and 5% CO2 for 22hr. After 21hr incubation at 37C, 1uL/well CellTiter-Fluor reagent (Promega Corporation, Madison, WI) was added to each well using FRD and after 1hr incubation at 37C and 5% CO2, the fluorescence signal was measured on ViewLux plate reader (PerkinElmer, Shelton, CT).
Potency is read from the fitted curve at half-maximal effect.

Row | SMILES | Potency
1 | c1ccc2c(c1)ccc1cc3c(ccc4ccccc43)cc12 | inactive
2 | CCCCCC1C(=O)CCC1CC(=O)OC (stereo not given) | inactive
3 | c1ccc2c(c1)[nH]c1ccccc12 | inactive
4 | CC(C)[N+](C)(CCOC(=O)C1c2ccccc2Oc2ccccc21)C(C)C | inactive
5 | CC(=O)[C@@]1(O)CC[C@H]2[C@@H]3C[C@H](C)C4=CC(=O)C=C[C@]4(C)[C@@]3(F)[C@@H](O)C[C@@]21C | inactive
6 | Cc1ccc(N)c([N+](=O)[O-])c1 | inactive
7 | CCCCCCCC/C=C\CCCCCCCC(=O)O | inactive
8 | C[N+](C)(C)CCO | inactive
9 | C=CCCCCCCCCCC | inactive
10 | CN(C)C | inactive
11 | CCC(=O)O[C@H]1[C@H](O[C@@H]2[C@@H](C)[C@H](O[C@H]3C[C@@](C)(OC)[C@@H](O)[C@H](C)O3)[C@@H](C)C(=O)O[C@H](CC)[C@@](C)(O)[C@H](O)[C@@H](C)C(=O)[C@H](C)C[C@@]2(C)O)O[C@H](C)C[C@@H]1N(C)C | 32.2 µM (active) and inactive
12 | CCc1cccc2c3c([nH]c12)C(CC)(CC(=O)O)OCC3 (stereo not given) | inactive
13 | Nc1cc(Cl)c(N)c(Cl)c1 | inactive
14 | C=CCNCC=C | inactive
15 | COC(=O)CC(=O)OC | inactive
16 | NCCS(=O)(=O)O | 25.3 µM (active) and inactive
17 | C[C@]12C=CC(=O)C=C1CC[C@H]1[C@@H]3C[C@@H](O)[C@](O)(C(=O)CO)[C@@]3(C)C[C@H](O)[C@@]12F | inactive
18 | O=C(O)COCCN1CCN(C(c2ccccc2)c2ccc(Cl)cc2)CC1 (stereo not given) | inactive
19 | NC[C@H](O)c1ccc(O)c(O)c1 | inactive
20 | COC(=O)c1ccc(C)cc1 | inactive

Row | SMILES | Potency
21 | OCCNCCO | inactive
22 | CCC(Cc1c(I)cc(I)c(N)c1I)C(=O)O (stereo not given) | inactive
23 | COC(=O)C(C)Oc1ccc(Oc2ncc(C(F)(F)F)cc2Cl)cc1 (stereo not given) | inactive
24 | CC(C)(C)c1cccc(C(C)(C)C)c1O | inactive
25 | CCCCCCCCCCC(CO)CCCCCCCC (stereo not given) | inactive
26 | OC[C@H]1O[C@@H]2O[C@H]3[C@H](O)[C@@H](O)[C@@H](O[C@H]4[C@H](O)[C@@H](O)[C@@H](O[C@H]5[C@H](O)[C@@H](O)[C@@H](O[C@H]6[C@H](O)[C@@H](O)[C@@H](O[C@H]7[C@H](O)[C@@H](O)[C@@H](O[C@H]1[C@H](O)[C@H]2O)O[C@@H]7CO)O[C@@H]6CO)O[C@@H]5CO)O[C@@H]4CO)O[C@@H]3CO | inactive
27 | CC(C)(Oc1ccc(Cl)cc1)C(=O)O | inactive
28 | C=CC(=O)OCCCC | inactive
29 | O=Cc1ccccc1C=O | inactive
30 | CCCOCCO | inactive
31 | Nc1ccc2c(O)cc(S(=O)(=O)O)cc2c1 | 48.6 µM (active) and 21.7 µM (active)
32 | C=CC(C)(O)CCC=C(C)C (stereo not given) | inactive
33 | FC(F)(F)C(Cl)Br (stereo not given) | inactive
34 | C[C@]12CC[C@@H]3c4ccc(O)cc4CC[C@H]3[C@@H]1CC[C@H]2O | inactive
35 | Cc1ccc(/C(=C\CN2CCCC2)c2ccccn2)cc1 | inactive
36 | C=C1C[C@H]2[C@@H]3C=C(C)C4=CC(=O)CC[C@]4(C)[C@H]3CC[C@]2(C)[C@@]1(OC(C)=O)C(C)=O | inactive
37 | CC[C@]12CCCN3CCc4c(n(c5ccccc45)[C@@](O)(C(=O)OC)C1)[C@@H]32 | inactive
38 | CC(C)=CCO | inactive
39 | CN(C)CCCN1c2ccccc2Sc2ccc(Cl)cc21 | inactive
40 | [Na+] | inactive
